D2 PAM-1 = potentiates the human D2 dopamine receptor allosterically; P14416; DiscoveRx D2 beta-arrestin cells, luminescence, 90 min; 100% = 57 uM dopamine signal; potentiation, % (concentration not given with the values); 0.23% of 360,000 active; in the data active means potentiation above about 50%
Target sequence (P14416 whole entry, looked up): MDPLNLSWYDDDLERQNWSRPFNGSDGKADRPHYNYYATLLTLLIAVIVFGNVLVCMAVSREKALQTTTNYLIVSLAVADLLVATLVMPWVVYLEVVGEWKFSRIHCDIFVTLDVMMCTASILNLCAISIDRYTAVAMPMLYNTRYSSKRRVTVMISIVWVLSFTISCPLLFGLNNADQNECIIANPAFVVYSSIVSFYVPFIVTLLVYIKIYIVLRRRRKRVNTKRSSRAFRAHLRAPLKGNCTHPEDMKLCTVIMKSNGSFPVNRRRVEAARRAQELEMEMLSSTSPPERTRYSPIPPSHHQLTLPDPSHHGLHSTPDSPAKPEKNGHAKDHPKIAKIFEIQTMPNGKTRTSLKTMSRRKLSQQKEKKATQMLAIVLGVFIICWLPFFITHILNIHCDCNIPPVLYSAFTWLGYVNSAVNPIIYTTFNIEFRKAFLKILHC
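PathHunter beta-arrestin assay in DiscoveRx D2 cells. Compounds were added with an EC20 of dopamine (50 nM final) for 90 min at 37 deg C. Luminescence was read 1 h after detection reagent, with 57 uM dopamine as the EC100 control.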
D2 ag-1 = activates the human D2 dopamine receptor. P14416. DiscoveRx PathHunter D2 beta-arrestin, luminescence, 90 min; 100% = 57 uM dopamine signal. activation, % (test concentration not listed). 0.084% of 360,000 active. AID 624465; in the data active means activation above about 40%
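Agonist mode: compounds alone added to overnight-plated D2 PathHunter cells for 90 min at 37 C, with 57 uM final dopamine (EC100) defining full response. Beta-arrestin recruitment detected by chemiluminescent reagent, read after 1 h at ambient temperature.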
D2 ag-2 = agonists of human D2 dopamine receptor | P14416 | HEK293 T-REx D2 cells, calcium flux agonist mode | activation, % at 2 µM | 0.53% of 340,000 active;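 active means activation over 3 SD above normal in the single-dose calcium agonist read, cut at about 30% in these data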
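Calcium-flux readout, 1 cycle/sec over 180 s following compound pin transfer, in inducible HEK293 Trex D2 cells (force-coupled); dopamine controls included. Positive calcium responses during this window marked compounds as potential agonists.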
D2 antag = antagonists of human D2 dopamine receptor. HEK293 TREx D2 cells, calcium flux, dopamine EC80. P14416. inhibition, % at 10 µM. 2% of 340,000 active; in the data active means inhibition above about 30%; inactive means below that, where a call was filed
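Calcium flux kinetic readout in an inducible HEK293 TREx D2 line plated overnight at 30 C. After 180 s compound exposure, an EC80 dopamine challenge follows with another 180 s kinetic read to detect antagonism.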
D2 PAM-2 = positively modulates the human D2 dopamine receptor allosterically. P14416. HEK293 T-REx D2, calcium flux, EC20 dopamine potentiation. potentiation, % at 10 µM. 0.34% of 340,000 active. AID 485347;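 active means potentiation over 3 SD above the plate norm, cut at about 30% in these data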
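Tetracycline-induced Hek293 Trex D2 cells, force-coupled to calcium, loaded with no-wash calcium dye. Compound added with 180 s kinetic read for agonism, then EC20 dopamine and a further 180 s read for potentiation.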
Each line names hits and unclear results; the compound was inactive in the other large screens. Rows were chosen to be rich in hits. Some 2.4% of all compounds tested hit in one or more screens of this group.

CCc1nc(SCC(=O)Nc2ccccc2OC)c2c(C)c(C)sc2n1	none
CC1CCC(NC(=O)COC(=O)CSc2ccc(C(N)=O)cc2[N+](=O)[O-])CC1 (stereo not given)	none
COc1ccc(C)cc1NC(=O)CSc1nc2ccccc2nc1N1CC(C)OC(C)C1 (stereo not given)	D2 antag 38
Cc1ccc(Cl)cc1N1CCN(C(=O)CSc2nnc3n2C(C)(C)Cc2ccccc2-3)CC1	D2 PAM-2 30.5
Cc1ccc2nc3sc(C(=O)Nc4ccc(F)cc4)cc3cc2c1	none (no result: D2 PAM-1, D2 ag-1, D2 antag)
CC(C)NC(=O)N1CCN(S(=O)(=O)c2ccc3c(ccn3C)c2)CC1	none (no result: D2 PAM-1, D2 ag-1, D2 antag)
COc1cc(/C=C/CN2CCC(Oc3ccc(C(=O)N4CCCC4)cc3)CC2)ccc1O	none
Cc1ccc(S(=O)(=O)Nc2ccc3c(c2)nc(CCN2CCCCC2)n3C)cc1	none
Clc1ccc(OCCSc2nnnn2C2CCCCC2)cc1	D2 antag 34.4
S=c1[nH]c(-c2ccccc2)cs1	none
CCN(CC(=O)Nc1c(F)cccc1F)C(=O)/C=C/c1cn(Cc2ccccc2)nc1-c1cccnc1	D2 antag 32
COc1ccc(C(CC(=O)NCc2ccccc2)N2Cc3ccccc3C2=O)cc1 (stereo not given)	none (no result: D2 PAM-1, D2 ag-1, D2 antag)
COc1ccc(C2CC(=O)Nc3c2c(C)nn3-c2nncc(-c3ccc(C)cc3)n2)c(OC)c1OC (stereo not given)	none (no result: D2 PAM-1, D2 ag-1, D2 antag)
Cc1oc2ncn(CC(C)C)c(=O)c2c1C(=O)NCCc1ccc(Cl)cc1	none (no result: D2 PAM-1, D2 ag-1, D2 antag)
CCc1nc(N2CCOCC2)c(C#N)c2c1COC(C)(C)C2	none
C=CCNC(=O)CN1C2CCCC1CC(NC(=O)c1ccccc1C)C2 (stereo not given)	D2 PAM-2 40.8
CCc1nnc(SCc2ccc(F)cc2Cl)c2cc3sc(C)cc3n12	none (no result: D2 PAM-1, D2 ag-1, D2 antag)
CCOC(=O)c1c(C)n(-c2ccc(C)cc2)c2c(C(C(C)=O)C(=O)O)c(Br)c(O)c(O)c12 (stereo not given)	D2 PAM-1 70, D2 ag-1 inconclusive
c1ccc(N2CCN(Cc3nc4ccccc4[nH]3)CC2)nc1	none
CCOC(=O)C1=C(CS(=O)(=O)c2ccc(F)c(C)c2)NC(=O)NC1c1ccccc1OC (stereo not given)	none (no result: D2 PAM-1, D2 ag-1, D2 antag)
Cn1c(C(=O)NCCN2CCc3ccccc3C2)cc2c(=O)n(C)c3ccccc3c21	D2 antag 48
COc1ccc(NC(=O)C2CCCN(c3c4c(nc5ncnn35)CCC4)C2)cc1 (stereo not given)	none
Cc1cc(F)ccc1Oc1cc(NN2CCCCC2)c([N+](=O)[O-])cc1[N+](=O)[O-]	D2 antag 30
COc1ccc2[nH]c(=O)c(CN(C(=O)c3cccc(Cl)c3)c3ccccc3OC)cc2c1	none (no result: D2 PAM-1, D2 ag-1, D2 antag)
Cc1ccc(NC(=O)Cn2c(=O)n(-c3ccc(Cl)c(Cl)c3)c(=O)c3c(C)c(C)sc32)c(C)c1	none (no result: D2 PAM-1, D2 ag-1, D2 antag)
CCCN(CCC)S(=O)(=O)c1ccc2c(c1)N(CC(=O)NC(C)c1ccccc1)C(=O)CS2 (stereo not given)	none (no result: D2 PAM-1, D2 ag-1, D2 antag)
O=C(O)c1ccccc1-c1ccc(/C=C/c2cc(C(F)(F)F)[nH]c(=O)n2)o1	D2 ag-2 45.2
CCCN1C2CCCC1CC(NC(=S)Nc1cccc(C)c1C)C2 (stereo not given)	none
O=C(NCc1ccccc1F)c1ccc2ccccc2n1	D2 PAM-2 33.6
O=C(CN1C(=O)CSc2ccc(S(=O)(=O)N3CCOCC3)cc21)NCCCN1CCOCC1	none
CCN(CC)S(=O)(=O)c1ccc(C)c(NC(=O)CSc2ncc(C(F)(F)F)cc2Cl)c1	none
COc1ccccc1C(=O)Nc1ccnn1C1CCN(CCCC2CCCC2)CC1	D2 antag 31
COc1ccc(-c2nc(Cn3c(SCc4cccc(C(F)(F)F)c4)nc4cccnc43)c(C)o2)cc1OC	none (no result: D2 PAM-1, D2 ag-1, D2 antag)
Cc1ccccc1OCC(O)CN1CCN(C)CC1 (stereo not given)	none
COc1ccc(C2=NOC(C(=O)NCc3ccc(F)cc3)C2)cc1OC (stereo not given)	D2 PAM-2 37
COc1ccc(CN2CCC(CO)(Cc3ccccc3C(F)(F)F)CC2)c(F)c1	D2 antag 43.2
Oc1ccc(CN2CCc3ccccc3C2)c2cccnc12	D2 antag 65
CC(C)CC(=O)N1CCN(Cc2cccc(F)c2)CC1	none
Cc1cc(NS(=O)(=O)c2ccc3nc(-c4ccccc4)[nH]c3c2)ccc1Br	none (no result: D2 PAM-1, D2 ag-1, D2 antag)
Cc1cccc(C(=O)OCC(=O)NN2C(=O)NC3(CCC(C)CC3)C2=O)c1O (stereo not given)	D2 antag 30.6
CCc1ccc2[nH]c(=O)c(CN(Cc3ccc(F)cc3)C(c3nnnn3CCN3CCOCC3)C(C)C)cc2c1 (stereo not given)	D2 PAM-2 31.3
COc1ccc2c(c1)NC(c1cccnc1)=NC(c1ccc(F)cc1)=N2	none (no result: D2 PAM-1, D2 ag-1, D2 antag)
COc1ccc(C/C(C)=N/NC(=S)Nc2ccc(C(C)C)cc2)cc1	D2 antag 36
Cc1ccc(S(=O)(=O)c2nnn3c2nc(N2CCC(C)CC2)c2cc(Cl)ccc23)cc1C	none (no result: D2 PAM-1, D2 ag-1, D2 antag)
CC1=C(C(=O)Nc2ccccc2)C(c2cccn2C)n2ncnc2N1 (stereo not given)	none (no result: D2 PAM-1, D2 ag-1, D2 antag)
FC(F)(F)c1ccc(N2CCOCC2)c(NC2=NCCCCC2)c1	none
Cc1cc(C)c(NC(=O)CN2C(=O)c3cccnc3Oc3ccc(C)cc32)c(C)c1	none (no result: D2 PAM-1, D2 ag-1, D2 antag)
O=C(COC(=O)c1cc([N+](=O)[O-])ccc1N1CCOCC1)c1ccc(OC(F)F)cc1OC(F)F	D2 ag-1 inconclusive, D2 antag 44.0
CCn1c(NCc2ccccn2)nc2c1c(=O)n(C)c(=O)n2C	D2 PAM-2 63
Cc1ccc(C(=O)Nc2cccc(C(F)(F)F)c2)cc1Nc1cnccn1	D2 antag 59
O=C(CC12CC3CC(CC(Br)(C3)C1)C2)NC1CCCC1	D2 antag 33.7
CCNCc1nc2cc(OC)c(OC)cc2c(=O)[nH]1	D2 antag 32.7
CCc1cc(=S)n2c([nH]c3ccccc32)c1C#N	D2 PAM-2 32
CCOC(=O)c1c(-c2ccccc2)csc1NC(=O)c1nc(S(=O)(=O)CC)ncc1Cl	none (no result: D2 PAM-1, D2 ag-1, D2 antag)
O=C1c2oc3ccccc3c(=O)c2C(c2cccnc2)N1CCCN1CCOCC1 (stereo not given)	D2 antag 34.6
COC(=O)c1c(-c2cccs2)csc1NC(=O)c1ccc(Br)cc1	none (no result: D2 PAM-1, D2 ag-1, D2 antag)
CCn1cc(S(=O)(=O)N2CCN(Cc3cccc(Cl)c3)CC2)cn1	D2 antag 33.5
Cc1cc(/C=N/NC(N)=S)c(O)c(/C=N/NC(N)=S)c1	D2 ag-2 45
O=C(NC1CC2CCC(C1)N2Cc1ccccc1)c1ccccc1Br (stereo not given)	D2 antag 67
COc1cc(C(=O)NCC(=O)NC(C)c2ccc(-n3ccnc3)cc2)cc(OC)c1OC (stereo not given)	none
Cc1ccc(C(C(=O)NC2CCCC2)N(C(=O)Cc2cccs2)c2ccc3c(c2)OCCO3)cc1 (stereo not given)	D2 antag 48.1
Oc1ccccc1N1CCN(C(c2ccccc2)c2ccccc2)CC1	D2 antag 30
CCn1cc(CN2CCC(C(=O)Nc3ccc(Oc4cccnc4)cc3)CC2)cn1	D2 antag 31
CCOC(=O)CNC(=O)N1CCN(S(=O)(=O)c2ccc3c(ccn3C)c2)CC1	none (no result: D2 PAM-1, D2 ag-1, D2 antag)
COCCN(C(=O)c1ccccc1)c1nnc(-c2cccnc2)s1	D2 antag 48
COc1ccc(CNc2nc(NCc3ccc(OC)cc3)c3[nH]cnc3n2)cc1	D2 antag 41.6
Cc1ccc(C)c(NC(=O)C2CCN(c3cc(C)nc4c(-c5ccc(Cl)cc5)c(C)nn34)CC2)c1	none (no result: D2 PAM-1, D2 ag-1, D2 antag)
